Assay results published in PubChem BioAssay (Tox21).
“And” between values parts separate entries of the source, which are not always exact repeats. Equal entries are not always repeated. Inconclusive results are not listed. A call without a number means that no potency is given here. Unmarked numbers belong to inactive results. The source made the active and inactive calls. The call rests on the fitted dose curve; in most records, active means well fitted cell-killing curve with a large enough effect in the repeat runs; inconclusive means weak or mixed curves, or effect the other way; inactive means flat fitted curve, though single readings scatter.

Legend:
[1] = cAMP Responsive Elements (CRE) small molecule antagonists, cell-based qHTS assay: qHTS cell viability counter screen (AID 2060913); details: CRE-bla HEK293T viability, CellTiter-Glo luminescence, 5 h; series mostly up to 92.4 µM; further: nearly all actives have a fitted effect of over 40% in size
Summary of the method: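 Viability of NKH477-stimulated (0.25 uM final) CRE-bla HEK293T cells is measured by CellTiter-Glo luminescence following 3 hrs compound exposure at 37 C.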

[2] = cAMP Responsive Elements (CRE) small molecule agonists, cell-based qHTS assay: qHTS cell viability counter screen (AID 2060914); details: CRE-bla HEK293T viability, CellTiter-Glo luminescence, 5 h; series mostly up to 92.4 µM; further: nearly all actives have a fitted effect of over 50% in size
Summary of the method: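 Luminescence read-out (CellTiter-Glo, 30 min RT) of ATP-based viability in CRE-bla HEK 293T cells, run in the same wells as the β-lactamase reporter assay after 3 h compound treatment at 37 °C.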
Potency means the concentration at half of the fitted maximal effect.

Compound: Nc1cc(Cl)c([N+](=O)[O-])cc1O
- Potency [1]: inactive
- Potency [2]: inactive

Compound: CCC(COC(=O)CCS)(COC(=O)CCS)COC(=O)CCS
- Potency [1]: inactive
- Potency [2]: inactive

Compound: CCC(O)C(C)(C)C (centres undefined)
- Potency [1]: inactive
- Potency [2]: inactive

Compound: NCc1ccc(S(N)(=O)=O)cc1
- Potency [1]: inactive
- Potency [2]: inactive

Compound: CC(CN=Cc1ccccc1O)N=Cc1ccccc1O (centres undefined)
- Potency [1]: inactive
- Potency [2]: inactive

Compound: CCCCCOC(=O)COc1cc(N2C(=O)C3=C(CCCC3)C2=O)c(F)cc1Cl
- Potency [1]: inactive
- Potency [2]: inactive

Compound: CN(C)CCN(C)CCO
- Potency [1]: inactive
- Potency [2]: inactive

Compound: O=C(c1ccc(O)c(O)c1)c1ccc(O)cc1O
- Potency [1]: inactive
- Potency [2]: inactive

Compound: O=C(Cl)c1c(Cl)cccc1Cl
- Potency [1]: inactive
- Potency [2]: inactive

Compound: C[C@H](N)C(=O)N[C@@H](C)C(=O)NC1[C@H]2CN(c3nc4c(cc3F)c(=O)c(C(=O)O)cn4-c3ccc(F)cc3F)C[C@@H]12 (some centres undefined)
- Potency [1]: inactive
- Potency [2]: inactive

Compound: CCC(C)N(C)C(=O)c1cc2ccccc2c(-c2ccccc2Cl)n1 (centres undefined)
- Potency [1]: inactive
- Potency [2]: inactive

Compound: CCCCC(CC)C(=O)OCCOCCOCCOCCOC(=O)C(CC)CCCC (centres undefined)
- Potency [1]: inactive
- Potency [2]: inactive

Compound: CCN(CC)c1ccc2c(c1)Oc1cc(N(CC)CC)ccc1C21OC(=O)c2ccccc21
- Potency [1]: inactive
- Potency [2]: inactive

Compound: CN1CCN(c2c(F)cc3c(=O)c(C(=O)O)cn4c3c2OCN4C)CC1
- viability change, negative = cytotoxic [1]: 3.45% [at 18.9 µM]
- activity change, negative = cytotoxicity [2]: 10.7% [at 18.9 µM]

Compound: COCC(O)CO (centres undefined)
- Potency [1]: inactive
- Potency [2]: inactive

Compound: CCc1cccc(N(C)C(N)=Nc2cccc3ccccc23)c1
- Potency [1]: inactive
- Potency [2]: inactive

Compound: O=C(O)c1cc(O)c2c(c1)C(=O)c1cccc(O)c1C2=O
- Potency [1]: inactive
- Potency [2]: inactive

Compound: OB(O)O
- Potency [1]: inactive
- Potency [2]: inactive

Compound: Cc1ccncc1
- Potency [1]: inactive
- Potency [2]: inactive

Compound: CCCCC(CC)COCCC#N (centres undefined)
- Potency [1]: inactive
- Potency [2]: inactive

Compound: Nc1cccc([N+](=O)[O-])c1
- Potency [1]: inactive
- Potency [2]: inactive

Compound: O=C(NCC1CN(c2ccc(N3CCOCC3=O)cc2)C(=O)O1)c1ccc(Cl)s1 (centres undefined)
- Potency [1]: inactive
- Potency [2]: inactive

Compound: Cc1ccccc1Br
- Potency [1]: inactive
- Potency [2]: inactive

Compound: CC(C)(C)S
- Potency [1]: inactive
- Potency [2]: inactive

Compound: Cc1[nH]nc2c1N=C(c1ccccc1Cl)c1cc([N+](=O)[O-])ccc1N2
- Potency [1]: inactive
- Potency [2]: inactive

Compound: O=C(O)CCC(=O)OC[C@@H](NC(=O)C(Cl)Cl)[C@H](O)c1ccc([N+](=O)[O-])cc1
- Potency [1]: inactive
- Potency [2]: inactive

Compound: O=C1NC(=O)C(c2ccccc2)(c2ccccc2)N1
- Potency [1]: inactive
- Potency [2]: inactive

Compound: C=CC(C)(CCC=C(C)C)OC=O (centres undefined)
- Potency [1]: inactive
- Potency [2]: inactive

Compound: CCCCCCC1(C)CCC(=O)O1 (centres undefined)
- Potency [1]: inactive
- Potency [2]: inactive

Compound: CC(C)(O)CCC(C)(C)O
- Potency [1]: inactive
- Potency [2]: inactive

Compound: COc1cc(C(=O)OCCCN2CCCN(CCCOC(=O)c3cc(OC)c(OC)c(OC)c3)CC2)cc(OC)c1OC
- Potency [1]: inactive
- Potency [2]: inactive

Compound: Cc1cccn2c(=O)c(-c3nnn[nH]3)cnc12
- viability change, negative = cytotoxic [1]: -1.68% [at 18.9 µM]
- activity change, negative = cytotoxicity [2]: -13.9% [at 18.9 µM]

Compound: CCCCCCCCCCCC[N+](C)(C)Cc1ccccc1
- Potency [1]: 60 µM (active) and 59.2 µM (active) and 13.3 µM (active)
- Potency [2]: 53.4 µM (active) and 37.4 µM (active) and 29.8 µM (active)

Compound: CCCC(C)C
- Potency [1]: inactive
- Potency [2]: inactive

Compound: C[C@@H]1CN(c2c(F)c(N)c3c(=O)c(C(=O)O)cn(C4CC4)c3c2F)C[C@H](C)N1
- viability change, negative = cytotoxic [1]: -4.19% [at 18.9 µM]
- activity change, negative = cytotoxicity [2]: -0.413% [at 18.9 µM]

Compound: CCCCC(=O)O[C@]1(C(=O)CO)[C@H](C)C[C@H]2[C@@H]3CCC4=CC(=O)C=C[C@]4(C)[C@@]3(F)[C@@H](O)C[C@@]21C
- Potency [1]: inactive
- Potency [2]: inactive

Compound: C=CCOC(=O)c1ccc(C(=O)OCC=C)c(C(=O)OCC=C)c1
- Potency [1]: inactive
- Potency [2]: inactive

Compound: CO
- Potency [1]: inactive
- Potency [2]: inactive

Compound: CCOC(=O)c1cccc(N)c1
- Potency [1]: inactive
- Potency [2]: inactive

Compound: O=C(O)CN(CCOCCOCCN(CC(=O)O)CC(=O)O)CC(=O)O
- viability change, negative = cytotoxic [1]: -0.164% [at 0.349 µM]
- activity change, negative = cytotoxicity [2]: -3.94% [at 0.349 µM]

Compound: CC(C)(C)C1(CCc2ccc(Cl)cc2)CO1 (centres undefined)
- Potency [1]: inactive
- Potency [2]: inactive

Compound: C=CCn1c(=O)n(CC=C)c(=O)n(CC=C)c1=O
- Potency [1]: inactive
- Potency [2]: inactive

Compound: CN(C)CCC[C@@]1(c2ccc(F)cc2)OCc2cc(C#N)ccc21
- Potency [1]: inactive
- Potency [2]: inactive

Compound: O=S(=O)(O)c1cc(O)c(O)c(S(=O)(=O)O)c1
- Potency [1]: inactive
- Potency [2]: inactive

Compound: O[C@@H](COc1cccc2ncccc12)CN1CCN(C2c3ccccc3[C@@H]3[C@H](c4ccccc42)C3(F)F)CC1 (some centres undefined)
- Potency [1]: inactive
- Potency [2]: inactive

Compound: COc1nccnc1CC(C)C
- Potency [1]: inactive
- Potency [2]: inactive

Compound: C#CCOC(=O)[C@@H](C)Oc1ccc(Oc2ncc(Cl)cc2F)cc1
- Potency [1]: inactive
- Potency [2]: inactive

Compound: NC(=O)CCCCC(N)=O
- Potency [1]: inactive
- Potency [2]: inactive

Compound: CCNC(=S)NCC
- Potency [1]: inactive
- Potency [2]: inactive

Compound: NC(=O)NS(=O)(=O)c1ccc(Cl)cc1
- Potency [1]: inactive
- Potency [2]: inactive

Compound: O=c1oc2cc(O)ccc2c2oc3cc(O)ccc3c12
- Potency [1]: inactive
- Potency [2]: inactive

Compound: CCC(=O)Nc1cccc(N)c1
- Potency [1]: inactive
- Potency [2]: inactive
